# Cruzain inh Det = qHTS Assay for Promiscuous and Specific Inhibitors of Cruzain (with detergent). Potency, µM, for the others: max response, negative = inhibition, usual class: inhibitors. Cruzipain (Trypanosoma cruzi), P25779. 200,000 compounds, 0.43% hits. purified cruzain, Z-FR-AMC fluorescence, 0.01% Triton. AID 1478, 2009;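 note: plate controls were neutral wells for no effect and buffer without enzyme for full effect; nearly all actives have a fitted effect of over 40% in size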
# Target sequence (P25779 123-467 limits assumed): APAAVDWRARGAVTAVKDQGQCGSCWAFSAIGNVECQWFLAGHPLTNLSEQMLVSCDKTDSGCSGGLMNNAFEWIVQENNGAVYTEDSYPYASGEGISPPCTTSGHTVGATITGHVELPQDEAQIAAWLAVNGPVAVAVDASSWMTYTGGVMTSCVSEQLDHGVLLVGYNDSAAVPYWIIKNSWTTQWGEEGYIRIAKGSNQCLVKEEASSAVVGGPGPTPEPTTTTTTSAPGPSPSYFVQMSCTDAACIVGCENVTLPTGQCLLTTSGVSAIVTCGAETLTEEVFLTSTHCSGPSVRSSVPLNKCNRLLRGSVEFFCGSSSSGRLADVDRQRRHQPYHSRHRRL
#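 Cruzain (1.5 nM) preincubated 15 min at RT with compound in 100 mM sodium acetate pH 5.5, 5 mM DTT, 0.01% Triton X-100. Reaction started with 2 uM Z-FR-AMC; AMC fluorescence (ex 360/em 450 nm) change over 60 s gave rate.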
# NS1 function inh = qHTS Assay for Inhibitors of Influenza NS1 Protein Function. Potency, µM (top dose mostly 46.1 µM), for inactives: at the highest dose activity, positive = more growth. AID 2326, 2010. 270,000 compounds, 0.4% hits; calls by dose curve; note: actives are rising curves; nearly all actives have a fitted effect of over 50% in size
#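 Recovery from NS1-induced slow growth read by OD600 in budding yeast switched to galactose assay medium (pH 6.0, -URA) at 1:100 dilution. Compound 23 nl per well; the matching strain lacking NS1 serves as control.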
# Cruzain inh noDet = qHTS Assay for Promiscuous and Specific Inhibitors of Cruzain (without detergent) | Cruzipain (Trypanosoma cruzi), P25779 | purified cruzain, Z-FR-AMC fluorescence, no detergent | Potency, µM, for inactives: max response, negative = inhibition, actives largely listed as inhibitors | 200,000 compounds, 2.3% hits | AID 1476, 2009;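 note: plate controls were enzyme without inhibitor for no effect and buffer without enzyme for full effect; nearly all actives have a fitted effect of over 40% in size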
#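 Purified cruzain at 1.5 nM, pre-incubated 15 min with compound at room temperature in 100 mM sodium acetate pH 5.5, 5 mM DTT, 0.00005% Triton X-100. Reaction started with 2 uM Z-FR-AMC; AMC fluorescence increase over 60 s gives rate.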
# An asterisk follows results filed as active; ? = inconclusive; nt = no result given; ! = not confirmed by another sample. The sample as a whole holds a higher share of hits than the screen did. Unless noted, calls come from the whole dose curve; as a rule, active = well fitted curve in the direction sought with a large enough effect; inconclusive = small, poorly fitted or top-dose-only effect, or another doubt; inactive = no such curve, though single readings can be large; an effect the other way counts as inactive or inconclusive. Potency is the fitted concentration of half-maximal effect.
SMILES,Cruzain inh Det,NS1 function inh,Cruzain inh noDet
CCOC(=O)N1CCc2c(sc3ncn(Cc4ccc(F)cc4)c(=O)c23)C1,nt,-2.2%,nt
COC(=O)c1ccc(CSc2nnc(NC(=O)c3cc4c(s3)CCCC4)s2)cc1,-6.9%,-3.1%,6.31µM*
N#C/C(=C\C1=C(N2CCOCC2)C(=C\c2ccc(Cl)cc2)/CC1)C(=O)Nc1ccccc1F,-8.3%,6.9%,10µM*
Cc1cc(-c2ccccc2)n2ncc(C#N)c2n1,-0.7%,-12.5%,2.9%
COc1cc(CCC(=O)OCC(=O)Nc2c(C)cc(C)cc2C)cc(OC)c1OC,2.8%,-7.5%,10.8%
O=C(Nc1ccc(N=Nc2ccccc2)cc1)c1ccccc1Cl,-5.5%,-9.7%,-0.7%
O=C(CCn1cnc2ccccc2c1=O)Nc1nc(-c2ccc(Br)cc2)cs1,6.3%,7.3%,25.1µM*
CCC1(C)Cc2c(sc3c2c(=O)n(-c2ccccc2)c(=O)n3C)CO1 (stereo not given),3.7%,3.3%,19.7%
Cc1ccc(-c2c(C)cc3oc(=O)cc(-c4ccccc4)c3c2C)cc1,2.9%,nt,?
OCc1c[nH]c(=S)n1CCOc1cccc(C(F)(F)F)c1,nt,2.6%,nt
O=c1oc2cc(OCc3ccc([N+](=O)[O-])cc3)ccc2c2c1CCCC2,1.2%,6.2%,12.6µM*
COc1cccc(S(=O)(=O)Nc2ccc3sc(C)nc3c2)c1,2.2%,?,-0.8%
CC1CCC2[C@](C)(CO)C(O)CC[C@]2(C)C12CCC(CO)(CCO)O2 (stereo not given in full),5.3%,nt,9.1%
Cc1ccc(CNC(=O)Cn2c(=O)n(Cc3ccccc3)c(=O)c3sc4ccccc4c32)cc1,-1.3%,nt,4.9%
COC(=O)N/N=C/c1cn(Cc2ccc(F)cc2)c2ccccc12,nt,4.9%,nt
COCCn1c(=O)cnc2cnc(Nc3ccccc3)nc21,-6.6%,nt,-9.4%
CC(C)CNS(=O)(=O)c1ccc(OCC(=O)NCc2ccco2)cc1,2.2%,2.1%,1.7%
CC(C)c1[nH]c(=O)c(C#N)c2c1CSC(C)(C)C2,5.8%,15.1%,-5.4%
CCOc1ccc(Br)cc1S(=O)(=O)Nc1ccc(C(=O)Nc2ccc(C)cc2)cc1,-3.9%,16.7%,31.6µM*
O=C(COC(=O)c1ccc(-c2ccc([N+](=O)[O-])cc2)o1)NC(=O)NC1CCCCC1,-13.3%,4.6%,?
CCOC(=O)c1cc(-c2ccc(N)cc2)sc1N,-16.8%,-66.9%,31.6µM*
CCOC(=O)C(O)(CC(=O)Nc1ccc(Cl)cc1Cl)C(F)(F)F (stereo not given),-2.0%,-4.4%,0.4%
Nc1nnc(-c2ccc(F)cc2)s1,-3.4%,-4.0%,15.8%
O=S(=O)(c1ccc2[nH]c3c(c2c1)CCCC3)N1CCCCC1,nt,-36.6%,nt
CCOC(=O)CSc1nc(N(C)C)nc(N(C)C#N)n1,15.8µM*,-6.8%,20µM*
SMILES,Cruzain inh Det,NS1 function inh,Cruzain inh noDet
COc1ccc(-c2nnn(CC(=O)NCc3cccs3)n2)cc1OC,7.0%,?,-3.7%
O=C(Nc1nnc(C2CC2)s1)c1cccs1,nt,-38.2%,nt
C=CCn1c(SCC(=O)N2CCCC2)nc2scc(-c3cccs3)c2c1=O,-0.7%,7.8%,1.7%
Cc1ccc(CN2C(=O)C3(c4ccccc42)N(c2cccc(C(F)(F)F)c2)C(=O)CS3(=O)=O)cc1 (stereo not given),-8.9%,nt,12.6µM*
CCc1cc2c(=O)c(-c3cnn(-c4ccccc4)c3)c(C)oc2cc1OCC(=O)Nc1ccc(F)c(F)c1,-0.7%,11.9%,25.1µM*
Cc1ccc(CNC(=O)CN2CCN(Cc3ccc(F)cc3Cl)C2=O)cc1,0.5%,nt,5.1%
COc1ccc(C(=S)N2CCCC2)cc1,-1.8%,12.0%,-3.0%
CCCn1c(=N)c(C(=O)NCc2cccnc2)cc2c(=O)n3cc(C)ccc3nc21,1.8%,nt,23.1%
CCOc1ccc(CNC(=S)N/N=C\c2ccc([N+](=O)[O-])cc2)cc1,-4.0%,4.5%,20µM*
CC(=O)N1CCN(c2ccccc2NC(=O)c2ccc(-c3cccc([N+](=O)[O-])c3)o2)CC1,nt,-1.1%,nt
COc1ccc(-c2oc3ncn4nc(Cc5ccccc5)nc4c3c2-c2ccc(OC)cc2)cc1,-9.9%,-3.4%,10µM*
CC1CCc2sc(C(=O)OCC(=O)NC(N)=O)cc2C1 (stereo not given),nt,-1.5%,nt
CS(=O)(=O)N(CC(=O)Nc1ccccc1F)C1CCCCC1,nt,10.6%,nt
CC1CCCC(NC(=O)Cc2ccc(Br)cc2)C1C (stereo not given),25.1µM*,-3.2%,?
Cc1cc2c(cc1S(=O)(=O)CCC(=O)NC1CCC(C)CC1)OCC(=O)N2 (stereo not given),-1.4%,13.6%,-1.4%
Cc1cccc(-n2ncc3c(Nc4ccc(Oc5ccc(Cl)cc5)cc4)ncnc32)c1,3.0%,nt,25.1µM*
CCOc1ccc(CN2CCN(Cc3cc4ccccc4[nH]3)CC2CCO)cc1 (stereo not given),nt,6.9%,nt
O=C(Nc1ccccc1C(=O)N1CCCCCC1)c1cccc([N+](=O)[O-])c1,nt,7.7%,nt
CC1=C(C(=O)Nc2ccc(Cl)cc2)C(c2cccs2)n2nc(SCc3cccc(Cl)c3)nc2N1 (stereo not given),-1.1%,nt,3.16µM*
CC1=NN(C(C#N)c2ccccc2C)C(c2ccccc2)C1 (stereo not given),nt,-4.9%,nt
O=C(Nc1ccc(Cl)cc1)Nc1nnc(SCc2ccc(Cl)cc2)s1,0.8%,0.8%,7.94µM*
Cc1ccc(NS(=O)(=O)c2ccc3[nH]c4c(c3c2)CCCCCC4)cc1,-6.0%,nt,-24.8%
Cc1ccc(NC(=S)NCc2ccc3[nH]c4c(c3c2)CCCC4)cc1,-11.8%,22.0%,31.6µM*
Cc1ccc(CCNC(=O)C23CN(Cc4ccccc4)CC2C(c2cccc([N+](=O)[O-])c2)=NO3)cc1 (stereo not given),-0.9%,12.3%,-27.1%
CN(C)c1ccc(/C=C/C(O)=C2/C(=O)N(C)C3(C)CC2c2ccccc2O3)cc1 (stereo not given),-9.4%,11.3%,20µM*
SMILES,Cruzain inh Det,NS1 function inh,Cruzain inh noDet
CC(/C=N/NC(=O)c1cc(-c2ccc(Cl)cc2)nc2ccccc12)=C\c1ccco1,-2.0%,4.1%,7.94µM*
COc1ccc(-c2csc(NC(=O)COc3ccc(N(C)S(=O)(=O)c4ccc(C)cc4)cc3)n2)cc1,0.6%,?,7.94µM*
Cc1cccc(-n2ncc3c(NC4CCCC4)ncnc32)c1,-1.2%,nt,-11.5%
COc1ccc(CC(=O)Nc2nnc(-c3cccc([N+](=O)[O-])c3)s2)cc1,0.0%,26.5%,?
Cc1nnc(SCC2CCCO2)n1-c1ccccc1 (stereo not given),4.0%,3.5%,-5.5%
COc1cc(C2C(C#N)=C(N)Oc3c2ccc2ccccc32)ccc1OCC(=O)Nc1ccccc1C (stereo not given),1.5%,28.5%,12.6µM*
CCCCOc1ccc(/C=C/C(=O)Nc2ccc([N+](=O)[O-])cc2C)cc1,-1.0%,1.5%,25.1µM*
O=C(O)c1ccccc1SCCS(=O)(=O)c1ccc(Cl)cc1Cl,nt,4.7%,nt
COc1ccccc1OCCn1c(NC(=O)c2ccc(Cl)cc2)nc2ccccc21,-2.4%,nt,3.3%
CCc1cc2c(-c3ccccc3)cc(=O)oc2cc1OC(=O)c1cccs1,3.2%,3.3%,-2.2%
